From PubChem BioAssay (NCI) come the findings set out here.

Test systems include SR leukemia; RPMI-8226 leukemia; OVCAR-8 ovarian; OVCAR-5 ovarian; SK-OV-3 ovarian; IGROV1 ovarian; OVCAR-3 ovarian; HS 578T breast; NCI/ADR-RES ovarian; T-47D breast; BT-549 breast; MDA-MB-435 melanoma; SW-620 colon; MCF7 breast; HCT-116 colon; HCC-2998 colon; KM12 colon; OVCAR-4 ovarian.
Common to all, as to experiment: NCI-60 one-dose screen, 48 h (100 = growth as untreated, 0 = no growth, -100 = all killed)
What all share (settings): 10 µM unless noted

The panel holds about 83,000 compounds, 20% with a hit somewhere; the sample as a whole holds those more often.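 Testing used 96-well plates and a 48-hour single-concentration exposure. Example: -40 means 40% of the starting cells died.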 Unmarked numbers belong to inactive results. Calls of active or inactive are those of the source. Rule for the calls: active = growth percent below 10; inactive = the rest.

In the case of `Cc1ccc(CNc2ccc(Cl)cc2NCc2ccc(C)c(O)c2)cc1O`, the growth is -33% (active) in the assay on SR leukemia; 16% with RPMI-8226 leukemia; 23.6% in the assay with OVCAR-8 ovarian; 73.6% in the assay with OVCAR-5 ovarian; 54.7% in the assay on SK-OV-3 ovarian; 24.2% in the assay with IGROV1 ovarian. For the same compound, the growth was 10.9% in the assay with OVCAR-3 ovarian; 42.7% with HS 578T breast; 15.4% in the assay on NCI/ADR-RES ovarian; 11.3% in the assay with T-47D breast; 39.9% in the assay with BT-549 breast; 30.9% in the assay with MDA-MB-435 melanoma. Further, the growth in the assay on SW-620 colon is 25.9%; in the assay on MCF7 breast, 9.21% (active); in the assay with HCT-116 colon it was 24.4%; with HCC-2998 colon, 22.7%; in the assay on KM12 colon it was -1.46% (active).

For `CCCCOC(=O)OCc1cc(=O)c(O)co1`, the growth in the assay on SR leukemia is 104%; with RPMI-8226 leukemia it was 106%; in the assay with OVCAR-8 ovarian it was 102%; with OVCAR-5 ovarian, 102%; in the assay on SK-OV-3 ovarian, 105%; in the assay on IGROV1 ovarian, 110%. In addition, the growth with OVCAR-3 ovarian was 114%; in the assay on HS 578T breast it was 101%; in the assay with NCI/ADR-RES ovarian, 108%; with T-47D breast it was 90.8%; with BT-549 breast, 110%; in the assay with MDA-MB-435 melanoma it was 102%. The growth with SW-620 colon was 103%; in the assay on MCF7 breast it was 94.5%; in the assay with HCT-116 colon it was 106%; in the assay with HCC-2998 colon, 106%; in the assay with KM12 colon, 104%.

With `O=C(OCc1ccc2cccc(O)c2n1)N1CCN(C(=O)c2cc3cc(F)ccc3[nH]2)CC1`, the growth was -9.28% (active) in the assay on SR leukemia; -26.1% (active) with RPMI-8226 leukemia; -40.6% (active) in the assay on OVCAR-8 ovarian; -84.5% (active) with OVCAR-5 ovarian; 54.3% in the assay with SK-OV-3 ovarian; -91.4% (active) in the assay on IGROV1 ovarian. Moreover, the growth was -79.3% (active) in the assay with OVCAR-3 ovarian; -21.2% (active) in the assay on HS 578T breast; -21.5% (active) in the assay with NCI/ADR-RES ovarian; -68.3% (active) with T-47D breast; -57.4% (active) in the assay on BT-549 breast; -89.8% (active) with MDA-MB-435 melanoma. Further, the growth in the assay with SW-620 colon is -62.8% (active); in the assay on MCF7 breast it was -28% (active); with HCT-116 colon, -78.8% (active); in the assay on HCC-2998 colon, -4.94% (active); with KM12 colon, -48.1% (active).

In the case of `O=C1N(Cc2ccccc2Cl)c2ccccc2C12NN=C(c1cccc(Cl)c1)S2` (stereo unspecified), the growth in the assay on SR leukemia is -1.58% (active); in the assay on RPMI-8226 leukemia, 30.5%; in the assay with OVCAR-8 ovarian, -23.5% (active); in the assay with OVCAR-5 ovarian, 9.45% (active); with SK-OV-3 ovarian, -5.89% (active); in the assay with IGROV1 ovarian, 20.2%. In addition, the growth in the assay on OVCAR-3 ovarian was 4.87% (active); with HS 578T breast it was 3.21% (active); in the assay with NCI/ADR-RES ovarian, -17% (active); with T-47D breast it was 6.86% (active); in the assay with BT-549 breast it was -20% (active); in the assay with MDA-MB-435 melanoma, 2.22% (active). Also, the growth in the assay with SW-620 colon is 9.59% (active); with MCF7 breast, 1.43% (active); in the assay on HCT-116 colon, 9.78% (active); in the assay with HCC-2998 colon, -61% (active); with KM12 colon, 21.4%.

Regarding `O=C(Nc1nc2ccc(F)cc2s1)c1cccnc1Nc1ccc(Cl)cc1`, the growth in the assay on SR leukemia was 29.5%; in the assay with RPMI-8226 leukemia it was 25%; in the assay with OVCAR-8 ovarian it was 47.3%; in the assay on OVCAR-5 ovarian it was 90.9%; in the assay with SK-OV-3 ovarian it was 58%; in the assay with IGROV1 ovarian, 39.9%. In addition, the growth in the assay with OVCAR-3 ovarian is 13.6%; in the assay with HS 578T breast it was 39.6%; in the assay on NCI/ADR-RES ovarian it was 10.5%; in the assay with T-47D breast, -0.413% (active); in the assay with BT-549 breast, 31.8%; with MDA-MB-435 melanoma it was 29.2%. Also, the growth in the assay on SW-620 colon was 49.8%; with MCF7 breast, 17.7%; with HCT-116 colon, 14.2%; in the assay on KM12 colon, 31.3%.

Take `C/C(=N/O)c1ccc(F)cc1`: the growth was 68% with SR leukemia; 85.5% with RPMI-8226 leukemia; 86.5% with OVCAR-8 ovarian; 80.1% with OVCAR-5 ovarian; 85.2% with SK-OV-3 ovarian; 84.5% in the assay on IGROV1 ovarian. The growth in the assay with OVCAR-3 ovarian is 132%; in the assay with HS 578T breast, 95.6%; in the assay with NCI/ADR-RES ovarian, 77.7%; in the assay with T-47D breast, 91.4%; in the assay with BT-549 breast, 88.2%; with MDA-MB-435 melanoma, 112%. Further, the growth with SW-620 colon is 48.6%; in the assay with MCF7 breast, 54.3%; with HCT-116 colon it was 51.9%; in the assay with HCC-2998 colon it was 130%; in the assay with KM12 colon, 106%.

As to `CN(C)CCCC1(c2ccc(F)cc2)OCc2cc(-c3cncc4ccccc34)ccc21` (stereo unspecified), the growth with SR leukemia was -3.26% (active); in the assay with RPMI-8226 leukemia, 35.3%; in the assay with OVCAR-8 ovarian it was 62.7%; in the assay with OVCAR-5 ovarian it was 70.5%; in the assay with SK-OV-3 ovarian, 59.6%; in the assay with IGROV1 ovarian, 22.1%. For the same compound, the growth is 47% in the assay on OVCAR-3 ovarian; 27.5% in the assay on HS 578T breast; 67% in the assay on NCI/ADR-RES ovarian; 55.9% with T-47D breast; 76.8% in the assay on BT-549 breast; 8.32% (active) in the assay with MDA-MB-435 melanoma. Also, the growth in the assay with SW-620 colon was 34.2%; in the assay with MCF7 breast, 23.5%; in the assay on HCT-116 colon it was 22.5%; with HCC-2998 colon, 7.15% (active); with KM12 colon, 34.5%.

With `O=C1/C(=C/c2ccc(F)cc2)COc2ccc(O)cc21`, the growth with SR leukemia is 1.11% (active); in the assay on RPMI-8226 leukemia, -19% (active); in the assay on OVCAR-8 ovarian, 87.4%; with OVCAR-5 ovarian, 96.9%; in the assay on SK-OV-3 ovarian, 123%; in the assay with IGROV1 ovarian, 84.9%. In addition, the growth was 92.4% in the assay with OVCAR-3 ovarian; 94.1% in the assay with HS 578T breast; 93.2% in the assay with NCI/ADR-RES ovarian; 86.6% with T-47D breast; 78.2% in the assay with BT-549 breast; 62.9% in the assay on MDA-MB-435 melanoma. Further, the growth was 26% in the assay on SW-620 colon; 7.92% (active) in the assay on MCF7 breast; 23.6% in the assay with HCT-116 colon; 90% in the assay with HCC-2998 colon; 45.9% with KM12 colon.

Consider `COc1cc(CNS(=O)(=O)c2ccc(C)cc2)ccc1OCc1cn(-c2ccc(Br)cc2)nn1`, for which the growth in the assay on SR leukemia is 100%; in the assay on OVCAR-8 ovarian, 102%; in the assay on OVCAR-5 ovarian, 108%; in the assay on OVCAR-4 ovarian, 97.3%; in the assay on SK-OV-3 ovarian, 75.3%; in the assay with IGROV1 ovarian it was 103%. Moreover, the growth with OVCAR-3 ovarian was 112%; in the assay on HS 578T breast, 95.6%; in the assay with NCI/ADR-RES ovarian, 104%; in the assay on T-47D breast it was 101%; in the assay with BT-549 breast, 110%; in the assay with MDA-MB-435 melanoma it was 101%. Besides, the growth in the assay with SW-620 colon is 99.1%; with MCF7 breast, 88%; in the assay on HCT-116 colon, 100%; with KM12 colon, 103%.
